# Measurements published in the supplement of paper PMC8728848.
# The full list was thinned out, with the strongest signals kept by preference.
# Columns and labels:
# Assay in all cases: glycan array binding signal (z-score within array); higher = stronger binding
# Details in all cases: glycan notation: IUPAC condensed, linker removed
# [1] = molecular target: Fuc(a1-2)Gal(b1-3)GlcNAc(b1-2)Man(a1-3)[Fuc(a1-2)Gal(b1-3)GlcNAc(b1-2)Man(a1-6)]Man(b1-4)GlcNAc(b1-4)GlcNAc
# Method in brief: (§1)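 The binding signal is a Z-score computed within each array and averaged over linkers. Arrays of the same protein sequence at different concentrations or buffers were also averaged together. Data originate from 3228 arrays in the Consortium for Functional Glycomics database, kept only where the protein sequence was available.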
# [2] = molecular target: Fuc(a1-2)Gal(b1-3)GlcNAc(b1-3)Gal(b1-4)Glc
# Method in brief: as §1
# Fuc(a1-2)Gal(b1-4)GlcNAc = molecular target: Fuc(a1-2)Gal(b1-4)GlcNAc
# Method in brief: as §1
# [3] = molecular target: Fuc(a1-2)Gal(b1-4)GlcNAc(b1-2)[Fuc(a1-2)Gal(b1-4)GlcNAc(b1-4)]Man(a1-3)[Fuc(a1-2)Gal(b1-4)GlcNAc(b1-2)Man(a1-6)]Man(b1-4)GlcNAc(b1-4)GlcNAc
# Method in brief: as §1
# [4] = molecular target: Fuc(a1-2)Gal6S(b1-3)GlcNAc
# Method in brief: as §1
# Fuc(a1-2)[Gal(a1-3)]Gal = molecular target: Fuc(a1-2)[Gal(a1-3)]Gal
# Method in brief: as §1
# [5] = molecular target: Fuc(a1-2)[Gal(a1-3)]Gal(b1-3)GalNAc
# Method in brief: as §1
# [6] = molecular target: Fuc(a1-2)[Gal(a1-3)]Gal(b1-4)GlcNAc(b1-2)Man(a1-3)[Fuc(a1-2)[Gal(a1-3)]Gal(b1-4)GlcNAc(b1-2)Man(a1-6)]Man(b1-4)GlcNAc(b1-4)[Fuc(a1-6)]GlcNAc
# Method in brief: as §1
# [7] = molecular target: Fuc(a1-2)[Gal(a1-3)]Gal(b1-4)GlcNAc(b1-6)GalNAc
# Method in brief: as §1
# [8] = molecular target: Fuc(a1-2)[Gal(a1-3)]Gal(b1-4)[Fuc(a1-3)]Glc
# Method in brief: as §1
# [9] = molecular target: Fuc(a1-2)[Gal(a1-3)]Gal(b1-4)[Fuc(a1-3)]GlcNAc(b1-3)GalNAc
# Method in brief: as §1
# [10] = molecular target: Fuc(a1-2)[GalNAc(a1-3)]Gal(b1-3)GlcNAc
# Method in brief: as §1
# [11] = molecular target: Fuc(a1-3)[Gal(b1-4)]GlcNAc(b1-2)Man
# Method in brief: as §1
# [12] = molecular target: Fuc(a1-3)[Gal(b1-4)]GlcNAc(b1-3)Gal(b1-3)[Fuc(a1-4)]GlcNAc
# Method in brief: as §1
# [13] = molecular target: Fuc(a1-3)[Gal(b1-4)]GlcNAc(b1-3)GalNAc
# Method in brief: as §1
# [14] = molecular target: Fuc(a1-3)[GalNAc(b1-4)]GlcNAc
# Method in brief: as §1
# [15] = molecular target: Gal(a1-3)Gal(b1-3)GlcNAc(b1-3)GalNAc
# Method in brief: as §1
# [16] = molecular target: Gal(a1-3)Gal(b1-4)GlcNAc(b1-2)Man(a1-3)[Gal(a1-3)Gal(b1-4)GlcNAc(b1-2)Man(a1-6)]Man(b1-4)GlcNAc(b1-4)GlcNAc
# Method in brief: as §1
# Gal(a1-3)GalNAc = molecular target: Gal(a1-3)GalNAc
# Method in brief: as §1
# Gal(a1-4)Gal(b1-4)Glc = molecular target: Gal(a1-4)Gal(b1-4)Glc
# Method in brief: as §1
# Gal(b1-2)Gal = molecular target: Gal(b1-2)Gal
# Method in brief: as §1
# Gal(b1-3)Gal(b1-4)GlcNAc = molecular target: Gal(b1-3)Gal(b1-4)GlcNAc
# Method in brief: as §1
# [17] = molecular target: Gal(b1-3)GalNAc(a1-3)[Fuc(a1-2)]Gal(b1-4)Glc
# Method in brief: as §1
# Gal(b1-3)GlcNAc(b1-2)Man = molecular target: Gal(b1-3)GlcNAc(b1-2)Man
# Method in brief: as §1
# [18] = molecular target: Gal(b1-3)GlcNAc(b1-3)Gal(b1-4)GlcNAc(b1-3)Gal(b1-4)GlcNAc(b1-2)[Gal(b1-3)GlcNAc(b1-3)Gal(b1-4)GlcNAc(b1-3)Gal(b1-4)GlcNAc(b1-6)]Man(a1-6)[Gal(b1-3)GlcNAc(b1-3)Gal(b1-4)GlcNAc(b1-3)Gal(b1-4)GlcNAc(b1-2)Man(a1-3)]Man(b1-4)GlcNAc(b1-4)[Fuc(a1-6)]GlcNAc
# Method in brief: as §1
# [19] = molecular target: Gal(b1-3)[Neu5Ac(a2-6)]GlcNAc(b1-6)Gal(b1-4)Glc
# Method in brief: as §1
# Gal(b1-4)GlcNAc(b1-2)Man = molecular target: Gal(b1-4)GlcNAc(b1-2)Man
# Method in brief: as §1
# [20] = molecular target: Gal(b1-4)GlcNAc(b1-2)[Gal(b1-4)GlcNAc(b1-4)]Man(a1-3)[GlcNAc(b1-4)][Gal(b1-4)GlcNAc(b1-2)Man(a1-6)]Man(b1-4)GlcNAc(b1-4)GlcNAc
# Method in brief: as §1
# [21] = molecular target: Gal(b1-4)GlcNAc(b1-3)Gal(b1-4)GlcNAc(b1-2)[Gal(b1-4)GlcNAc(b1-3)Gal(b1-4)GlcNAc(b1-6)]Man(a1-6)[Gal(b1-4)GlcNAc(b1-3)Gal(b1-4)GlcNAc(b1-2)Man(a1-3)]Man(b1-4)GlcNAc(b1-4)[Fuc(a1-6)]GlcNAc
# Method in brief: as §1
# [22] = molecular target: Gal(b1-4)GlcNAc(b1-3)Gal(b1-4)GlcNAc(b1-3)Gal(b1-4)GlcNAc(b1-2)Man(a1-3)[Gal(b1-4)GlcNAc(b1-3)Gal(b1-4)GlcNAc(b1-3)Gal(b1-4)GlcNAc(b1-2)Man(a1-6)]Man(b1-4)GlcNAc(b1-4)GlcNAc
# Method in brief: as §1
binder,measurement,setting,value
"Gal 1 (Mus musculus), P16045 (protein) MACGLVASNLNLKPGECLKVRGEVASDAKSFVLNLGKDSNNLCLHFNPRFNAHGDANTIVCNTKEDGTWGTEHREPAFPFQPGSITEVCITFDQADLTIKLPDGHEFKFPNRLNMEAINYMAADGDFKIKCVAFE",glycan array binding signal (z-score),[1],0.069
same,glycan array binding signal (z-score),[2],-0.229
same,glycan array binding signal (z-score),Fuc(a1-2)Gal(b1-4)GlcNAc,-0.279
same,glycan array binding signal (z-score),[3],0.547
same,glycan array binding signal (z-score),[4],-0.468
same,glycan array binding signal (z-score),Fuc(a1-2)[Gal(a1-3)]Gal,-0.365
same,glycan array binding signal (z-score),[5],-0.363
same,glycan array binding signal (z-score),[6],0.008
same,glycan array binding signal (z-score),[7],-0.106
same,glycan array binding signal (z-score),[8],-0.455
same,glycan array binding signal (z-score),[9],-0.325
same,glycan array binding signal (z-score),[10],-0.394
same,glycan array binding signal (z-score),[11],-0.075
same,glycan array binding signal (z-score),[12],-0.064
same,glycan array binding signal (z-score),[13],-0.264
same,glycan array binding signal (z-score),[14],-0.277
same,glycan array binding signal (z-score),[15],-0.23
same,glycan array binding signal (z-score),[16],4.96
same,glycan array binding signal (z-score),Gal(a1-3)GalNAc,-0.186
same,glycan array binding signal (z-score),Gal(a1-4)Gal(b1-4)Glc,-0.376
same,glycan array binding signal (z-score),Gal(b1-2)Gal,0.468
same,glycan array binding signal (z-score),Gal(b1-3)Gal(b1-4)GlcNAc,-0.195
same,glycan array binding signal (z-score),[17],-0.41
same,glycan array binding signal (z-score),Gal(b1-3)GlcNAc(b1-2)Man,-0.113
same,glycan array binding signal (z-score),[18],2.97
same,glycan array binding signal (z-score),[19],-0.078
same,glycan array binding signal (z-score),Gal(b1-4)GlcNAc(b1-2)Man,-0.253
same,glycan array binding signal (z-score),[20],0.891
same,glycan array binding signal (z-score),[21],3.02
same,glycan array binding signal (z-score),[22],2.85
